IDE cell activ: human IDE activators in live cells, primary screen, fluorescence polarization, HEK cells, FAbeta-B substrate; FAbeta-B cleavage; 0% vehicle, 100% cell-free pure enzyme wells; activation, % at 5.96 µM; hit rate 0.073% among 340,000; AID 493087, 2011;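 active = activation above the mean of all tested compounds plus 3 SD, set per screening campaign, cut at about 17% in these data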
Target sequence (P14735 whole entry, looked up): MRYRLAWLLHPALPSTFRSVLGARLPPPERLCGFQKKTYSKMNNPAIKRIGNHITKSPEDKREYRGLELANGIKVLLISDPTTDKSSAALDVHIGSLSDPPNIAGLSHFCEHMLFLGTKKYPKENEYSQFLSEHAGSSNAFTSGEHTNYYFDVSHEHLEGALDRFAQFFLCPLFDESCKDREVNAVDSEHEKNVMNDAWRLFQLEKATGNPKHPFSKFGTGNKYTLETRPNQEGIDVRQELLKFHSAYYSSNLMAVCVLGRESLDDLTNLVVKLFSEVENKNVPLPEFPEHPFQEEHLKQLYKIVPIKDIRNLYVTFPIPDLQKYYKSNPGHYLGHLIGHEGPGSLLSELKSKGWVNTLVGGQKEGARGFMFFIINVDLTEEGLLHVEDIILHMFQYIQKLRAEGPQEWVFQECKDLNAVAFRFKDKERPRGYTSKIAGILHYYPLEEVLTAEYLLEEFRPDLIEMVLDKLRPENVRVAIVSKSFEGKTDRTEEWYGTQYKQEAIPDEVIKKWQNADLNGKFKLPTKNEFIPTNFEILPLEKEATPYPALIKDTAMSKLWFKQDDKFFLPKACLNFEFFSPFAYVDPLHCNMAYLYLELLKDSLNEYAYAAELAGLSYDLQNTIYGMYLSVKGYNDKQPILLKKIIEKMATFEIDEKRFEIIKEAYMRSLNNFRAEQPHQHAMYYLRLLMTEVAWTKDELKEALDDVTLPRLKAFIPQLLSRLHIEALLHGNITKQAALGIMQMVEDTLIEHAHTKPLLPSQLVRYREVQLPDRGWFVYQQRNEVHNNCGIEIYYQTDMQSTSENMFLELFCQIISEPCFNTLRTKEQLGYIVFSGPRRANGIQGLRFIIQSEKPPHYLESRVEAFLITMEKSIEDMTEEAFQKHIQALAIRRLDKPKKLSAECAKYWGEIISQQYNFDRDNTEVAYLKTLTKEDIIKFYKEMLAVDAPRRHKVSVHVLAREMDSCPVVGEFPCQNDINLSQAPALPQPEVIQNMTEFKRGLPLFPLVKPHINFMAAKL
Myeloid diff 2: induction of myeloid progenitor differentiation, primary screen, cell-based, flow cytometry, MLPCN library. calls only at 10 µM. hit rate 1% among 360,000. AID 624256, 2012. ER-HoxA9 myeloid progenitors, lysozyme-GFP differentiation;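 active = normalized GFP-positive differentiation at or above the plate's own cutoff, the solvent-only control mean plus 3 SD; inconclusive = no clear call, values can overlap the other calls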;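 also: cells exposed to compound for four days before flow analysis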
IDE cell inh: human IDE inhibitors in live cells, primary screen, fluorescence polarization, HEK cells, FAbetaB substrate; FAbetaB cleavage; inhibition, % at 5.59 µM; hit rate 0.41% among 320,000;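 active = percent inhibition above the average of all tested compounds plus 3 SD, set per screening campaign, cut at about 16% in these data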;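 also: IDE supplied by intact live HEK cells; FP after avidin binding of uncleaved biotin substrate so inhibition keeps polarization high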
CRFBP-R2 agonist: agonists of CRF-BP/CRF-R2 complex, primary screen, cell-based, HEK293, calcium dye fluorescence, uHTS; calcium dye fluorescence (FLIPR); percent of saturating CRF peptide response; hit rate 0.46% among 350,000; activation, % at 13.2 µM; CRF-binding protein / CRF receptor 2 complex (human);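 active = activation of at least 50%, plus an integration ratio under a set limit after plate pattern correction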
CRFR2-BP antag: antagonists of CRF-BP/CRF-R2 complex, primary screen, cell-based, HEK293, calcium dye fluorescence, uHTS; inhibition, % at 11.8 µM; hit rate 0.59% among 350,000; AID 588475, 2011; CRF-induced calcium fluorescence;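 active = inhibition of the ligand-induced calcium signal above about 50% at the single tested concentration, limit read from the data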
TPT1 inhibitor: Candida albicans TPT1 enzyme inhibitors, primary screen, biochemical, fluorescence polarization. tRNA 2'-phosphotransferase TPT1 (Candida albicans SC5314). recombinant caTPT1, FP RNA substrate dephosphorylation. inhibition, % at 5 µM. hit rate 0.81% among 300,000. AID 1962, 2009;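 active = inhibition above the mean of all tested compounds plus 3 SD, set per screening campaign, cut at about 24% in these data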
caTPT1 confirm: Candida albicans TPT1 inhibitors, confirmation, biochemical, fluorescence polarization, triplicate. shares compounds with TPT1 inhibitor. recombinant caTPT1, RNase T1 coupled. inhibition, % at 5 µM. hit rate 74% among 2,400. AID 2149, 2009;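 active = inhibition above the primary screen limit, the mean inhibition of all tested compounds plus 3 SD, cut at about 25% in these data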
RNase T1 counter: RNase T1 inhibitors, counter-screen for TPT1 inhibitor project, biochemical, fluorescence polarization; hit rate 83% among 2,400; shares compounds with TPT1 inhibitor; inhibition, % at 5 µM; RNase T1 cleavage, 1536-well; AID 2153, 2009;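 active = inhibition above the solvent-only control well mean plus 3 SD, limit set per screening run, cut at about 23% in these data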;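 also: inhibitors block cleavage so intact labeled substrate keeps polarization high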
IDE inh confirm: human IDE inhibitors in live cells, confirmation, fluorescence polarization, HEK cells, FAbetaB substrate; shares compounds with IDE cell inh; FAbetaB cleavage; inhibition, % at 5.59 µM; hit rate 51% among 1,200;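 active = mean inhibition across triplicate wells above the cutoff set by the earlier primary insulin-degrading enzyme screen, cut at about 16% in these data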
HEK cytotox: cytotoxicity in HEK cells, cytotoxicity control for IDE inhibitor project, cell-based, luminescence | shares compounds with IDE cell inh | HEK293 cytotoxicity, ATP luminescence | inhibition, % at 5.59 µM | hit rate 28% among 1,200 | AID 449730, 2010; in the data active = inhibition above about 22%
Of the large screens only hits and unclear results are named; the others gave an inactive call (follow-up assays come after a bar, where shown). Compounds with a hit are over-represented: about 2.6% of the library has one in this group of screens.

CN1CCN(C2CCCCC2NS(=O)(=O)c2ccccc2)CC1 (stereo not given)	none
CN(C)c1ccc(/C=C(\C#N)C(=O)c2ccccc2)cc1	IDE cell inh 28, CRFBP-R2 agonist 212, TPT1 inhibitor 158 | caTPT1 confirm 162 | RNase T1 counter 150 | IDE inh confirm 96 | HEK cytotox inactive
CCCCn1c(=O)[nH]c2nc3cc(NC(C)=O)ccc3nc2c1=O	none
CCN(CC)S(=O)(=O)c1cc(C(=O)OC)ccc1Cl	none
COCCNC(=O)C1(C)CCCN(Cc2cc(C(F)(F)F)ccc2Cl)C1 (stereo not given)	none (no result: IDE cell activ, IDE cell inh, CRFBP-R2 agonist, CRFR2-BP antag, TPT1 inhibitor)
COc1cc(/C=C2\SC(=S)N(NS(=O)(=O)c3ccccc3)C2=O)ccc1O	IDE cell inh 74, TPT1 inhibitor 31 | caTPT1 confirm 34 | RNase T1 counter 42 | IDE inh confirm 161 | HEK cytotox inactive
COc1cc(/C=C/c2nc3ccccc3c(=O)[nH]2)cc(Cl)c1O	IDE cell inh 27, TPT1 inhibitor 41 | caTPT1 confirm 71 | RNase T1 counter 74 | IDE inh confirm 100 | HEK cytotox inactive
CCN(CC)c1ccc(/C=C(\C#N)C(=O)c2ccc(Br)cc2)cc1	IDE cell inh 68, CRFBP-R2 agonist 301, TPT1 inhibitor 137 | caTPT1 confirm 104 | RNase T1 counter 103 | IDE inh confirm 51 | HEK cytotox inactive
O=C1OCC2=C1C(c1ccc(F)cc1)CC(=O)N2c1ccccc1 (stereo not given)	none (no result: CRFBP-R2 agonist, CRFR2-BP antag)
COc1cc(/C=C2/SC(=S)N(Cc3ccccc3)C2=O)ccc1O	Myeloid diff 2 active, IDE cell inh 115, TPT1 inhibitor 24 | caTPT1 confirm 37 | RNase T1 counter 46 | IDE inh confirm 139 | HEK cytotox inactive
CSc1ncc(C(=O)Nc2ccc(C(C)=O)cc2)c(-c2ccccc2)n1	none
CCOc1cc(/C=C2\SC(=S)N(C(C(=O)O)c3ccccc3)C2=O)ccc1O (stereo not given)	IDE cell inh 68, TPT1 inhibitor 45 | caTPT1 confirm 48 | RNase T1 counter 61 | IDE inh confirm 140 | HEK cytotox inactive
CCN(CC(=O)Nc1ccccc1OC)Cc1csc(CC(=O)Nc2ccc(C)cc2)n1	none (no result: TPT1 inhibitor)
N#Cc1ccc(-c2cccnc2)nc1SCC(=O)c1ccccc1	Myeloid diff 2 active, IDE cell inh 23, TPT1 inhibitor 67 | caTPT1 confirm 66 | RNase T1 counter 74 | IDE inh confirm 42 | HEK cytotox inactive
CCc1ccc2c(c1)cc(CN(C(=S)Nc1ccccc1)C1CC1)c1nnnn12	none
Cc1ccc(S(=O)(=O)N(C)C)cc1NC(=O)COC(=O)c1ccc2ccccc2n1	none (no result: TPT1 inhibitor)
CN(c1ccccc1)c1ccc(/C=C/[N+](=O)[O-])cc1	Myeloid diff 2 inconclusive, IDE cell inh 32, CRFBP-R2 agonist 75, TPT1 inhibitor 42 | caTPT1 confirm 55 | RNase T1 counter 71 | IDE inh confirm 26 | HEK cytotox 117
CC1CC(C)(C)NC(=S)N1CCCC(=O)NCCc1ccc(Cl)cc1 (stereo not given)	none (no result: Myeloid diff 2)
CCN(CC)c1ccc(/C=C(\C#N)C(N)=S)cc1	Myeloid diff 2 active, IDE cell inh 22, CRFBP-R2 agonist 72, TPT1 inhibitor 104 | caTPT1 confirm inactive | RNase T1 counter inactive | IDE inh confirm inactive | HEK cytotox inactive
N#C/C(=C\c1c(N2CCCCCC2)nc2ccccn2c1=O)C(N)=O	none
O=C(c1cc2ccccn2n1)N1CCN(c2cccc(C(F)(F)F)c2)CC1	none
CCOC(=O)C(=CNCC(=O)O)C(=O)OCC	none
COc1cc2nc(/C=C/c3ccc(N(C)C)cc3)sc2cc1SC	Myeloid diff 2 active, IDE cell inh 70, CRFBP-R2 agonist 332, TPT1 inhibitor 155 | caTPT1 confirm 153 | RNase T1 counter 138 | IDE inh confirm 51 | HEK cytotox inactive
COC1=CC(=Cc2c(N)n3nc(CC(=O)N4CCCCC4)sc3nc2=O)C=C(OC)C1=O	Myeloid diff 2 active, IDE cell inh 41, CRFBP-R2 agonist 173, TPT1 inhibitor 31 | caTPT1 confirm 112 | RNase T1 counter 110 | IDE inh confirm 26 | HEK cytotox inactive
COc1ccc(-c2cc3ccccc3n2CC(O)Cn2nc(C)cc2C)cc1 (stereo not given)	none
COc1ccc(CN2CCC2(C)C(=O)Nc2cnc3ccccc3c2)c2ccccc12 (stereo not given)	none (no result: IDE cell activ, IDE cell inh, CRFBP-R2 agonist, CRFR2-BP antag, TPT1 inhibitor)
CCN(CC)c1ccc(/C=C(/C#N)c2nc3ccccc3[nH]2)c(OC(C)C)c1	IDE cell inh 141, CRFBP-R2 agonist 158, TPT1 inhibitor 163 (no result: Myeloid diff 2) | caTPT1 confirm 163 | RNase T1 counter 149 | IDE inh confirm 149 | HEK cytotox 32
COc1cc(/C=C2\SC(=S)N(NS(=O)(=O)c3ccc(C)cc3)C2=O)ccc1O	IDE cell inh 72, CRFBP-R2 agonist 59, TPT1 inhibitor 30 | caTPT1 confirm 36 | RNase T1 counter 48 | IDE inh confirm 161 | HEK cytotox inactive
CCCCCCN1C=CC=C/C1=C\C=C(C#N)C#N	IDE cell inh 25, TPT1 inhibitor 61 (no result: IDE cell activ) | caTPT1 confirm 73 | RNase T1 counter 84 | IDE inh confirm 35 | HEK cytotox inactive
COc1cc(/C=C2\SC(=S)N(C(C(=O)O)c3ccccc3)C2=O)ccc1O (stereo not given)	IDE cell inh 64, CRFBP-R2 agonist 53, TPT1 inhibitor 27 | caTPT1 confirm 28 | RNase T1 counter 41 | IDE inh confirm 174 | HEK cytotox inactive
Cc1cc(C)nc(NC(=O)/C=C/c2ccccc2Cl)c1	none

Bioassay records: PubChem, several laboratories
